# Screening data: PubChem BioAssay, several laboratories
# Exocytosis inh: LAMP-1 surface exposure blockers, TALL-104 cells – cell-based, flow cytometry, MLPCN library, primary screen | TALL-104 LAMP-1 surface exposure; cells stimulated with thapsigargin and PMA | inhibition, % at 10 µM | actives 0.66% (n = 360,000) | AID 651702, 2012;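 active = inhibition above about 55%, limit read from the data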
# Beta2AR agonist: beta2AR agonists driving receptor internalization, primary screen, cell-based, FAP fluorogen, flow cytometry. AID 504454, 2011. Am2.2-beta2AR cells. response, % (no concentration beside the values). Beta-2 adrenergic receptor (Homo sapiens), P07550. actives 0.43% (n = 340,000);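 active = response above a set limit, near 3 SD of response in nonfluorescent compounds, cut at about 42% in these data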
# ABHD5 PLIN5 PPI: ABHD5-PLIN5 interaction inhibitors, primary screen, cell lysate, split luciferase complementation, luminescence; Perilipin-5 (Homo sapiens) + 1-acylglycerol-3-phosphate O-acyltransferase ABHD5 (Homo …; inhibition, % at 4 µM; Split G. princeps luciferase complementation, 4 h; AID 602281, 2012; actives 0.78% (n = 360,000);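 active = inhibition above the mean inhibition across every tested compound plus 3 SD, cut at about 22% in these data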;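 also: 0% = DMSO only wells and the 100% control is not disclosed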
# NOD2-RIPK2 inh: NOD2-RIPK2 binding disruptors in cells, primary screen, fluorescence, CHO cells, BLA complementation; Receptor-interacting serine/threonine-protein kinase 2 (Homo sapiens), O43353; CCF4 ratio; inhibition, % at 4.98 µM; actives 0.38% (n = 360,000); in the data active = inhibition above about 21%;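 also: 0% = vehicle only and 100% = reference blocker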
# TLR9-MyD88 block: inhibitors of TLR9-MyD88 association in cells, primary screen, cell-based, CHO, BLA complementation, fluorescence. Toll-like receptor 9 (Homo sapiens) + Myeloid differentiation primary response protein …. CCF4 FRET ratio. inhibition, % at 4.98 µM. actives 0.21% (n = 340,000);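 active = inhibition above the mean over all tested compounds plus 3 SD, cut at about 21% in these data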;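 also: 0% = DMSO only wells and 100% = clavulanate BLA inhibitor control wells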
# Target sequence (Q99836 whole entry, looked up): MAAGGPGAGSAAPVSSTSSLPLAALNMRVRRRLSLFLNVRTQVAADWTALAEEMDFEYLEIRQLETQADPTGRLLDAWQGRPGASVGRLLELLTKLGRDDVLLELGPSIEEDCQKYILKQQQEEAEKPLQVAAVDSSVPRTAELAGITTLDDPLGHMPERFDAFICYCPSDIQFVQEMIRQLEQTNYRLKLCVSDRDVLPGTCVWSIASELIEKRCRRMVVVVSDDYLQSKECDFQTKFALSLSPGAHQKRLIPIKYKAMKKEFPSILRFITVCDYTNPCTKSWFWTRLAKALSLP
# Target sequence (Q9NR96 whole entry, looked up): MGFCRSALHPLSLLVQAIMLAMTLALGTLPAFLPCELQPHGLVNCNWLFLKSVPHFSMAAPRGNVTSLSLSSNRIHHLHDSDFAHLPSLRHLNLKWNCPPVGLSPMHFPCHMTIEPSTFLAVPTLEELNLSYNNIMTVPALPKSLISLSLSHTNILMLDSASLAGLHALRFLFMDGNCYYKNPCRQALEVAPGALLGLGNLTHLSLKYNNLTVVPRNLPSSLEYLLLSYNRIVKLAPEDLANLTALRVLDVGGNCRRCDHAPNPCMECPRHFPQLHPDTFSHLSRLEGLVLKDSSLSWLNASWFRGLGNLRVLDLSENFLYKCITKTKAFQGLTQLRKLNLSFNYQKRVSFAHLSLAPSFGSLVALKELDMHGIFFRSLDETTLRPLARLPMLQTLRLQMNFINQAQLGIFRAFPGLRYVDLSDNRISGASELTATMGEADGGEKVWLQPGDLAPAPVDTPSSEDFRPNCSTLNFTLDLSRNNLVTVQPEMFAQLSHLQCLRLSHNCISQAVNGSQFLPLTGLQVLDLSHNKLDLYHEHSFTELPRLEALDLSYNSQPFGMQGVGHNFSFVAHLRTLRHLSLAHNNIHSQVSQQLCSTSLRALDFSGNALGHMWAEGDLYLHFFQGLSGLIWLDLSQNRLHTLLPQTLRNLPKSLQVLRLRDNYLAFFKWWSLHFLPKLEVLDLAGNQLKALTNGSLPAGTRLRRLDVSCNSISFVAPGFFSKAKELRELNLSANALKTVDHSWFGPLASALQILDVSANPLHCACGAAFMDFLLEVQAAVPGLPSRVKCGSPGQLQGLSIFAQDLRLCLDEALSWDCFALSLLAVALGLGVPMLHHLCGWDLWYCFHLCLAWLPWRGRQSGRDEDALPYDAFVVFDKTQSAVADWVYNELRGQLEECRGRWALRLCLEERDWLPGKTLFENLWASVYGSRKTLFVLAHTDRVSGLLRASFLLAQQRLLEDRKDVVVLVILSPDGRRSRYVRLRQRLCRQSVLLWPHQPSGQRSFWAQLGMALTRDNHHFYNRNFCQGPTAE
# TLR4-MyD88 BLA: inhibitors of TLR4-MyD88 association in cells, primary screen, cell-based, HeLa CL3-4, BLA complementation, FRET ratio; Toll-like receptor 4 (Homo sapiens) + Myeloid differentiation primary response protein …; HeLa CL3-4 TLR4/MyD88 BLA complementation; inhibition, % at 8.4 µM; actives 0.18% (n = 200,000); AID 861, 2007; in the data active = inhibition above about 25%;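 also: 0% = vehicle and 100% = reference inhibitor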
# An asterisk follows results filed as active; x = no result given. This is a sample that favours compounds with a hit; in the whole collection about 2% have one here.
SMILES,Exocytosis inh,Beta2AR agonist,ABHD5 PLIN5 PPI,NOD2-RIPK2 inh,TLR9-MyD88 block,TLR4-MyD88 BLA
Cc1cc(NC(=O)CCS(=O)(=O)c2nc(-c3ccccc3)cc(C(F)(F)F)n2)no1,49,30,42*,23*,11,x
C#CCOCCOCCOCCNc1nc(N2CCN(C(=O)CCCCCCCCCCNC(=O)Cn3cc(C[C@@H](C)O)nn3)CC2)nc(N2CCN(C(=O)CCCCCCCCCCNC(=O)[C@H](CCCN=C(N)N)n3cc(C[C@@H](C)CC)nn3)CC2)n1,16,57*,55*,24*,19,x
Cn1c(SCc2cccc([N+](=O)[O-])c2)nc2ccccc2c1=O,1,0,-2,-4,2,x
c1ccc(-[n+]2nc(Nc3cccc4ccccc34)sc2-c2c3ccccc3cc3ccccc23)cc1,-4,1,11,51*,44*,x
CN(C)c1ccc(C=c2c3ccccc3n3c2cc(-c2ccccc2)[n+]3C)cc1,89*,-588,18,13,-12,x
CC1CCCN(S(=O)(=O)c2cc(C(=O)NCCc3ccc(S(N)(=O)=O)cc3)ccc2Cl)C1 (configuration not stated),-2,9,-4,-3,-1,x
Cn1c(=N)n(CC(=O)c2ccc(Br)s2)c2ccccc21,0,25,9,-9,-6,11
Cc1cccc(Nc2nc(N)nc(CCl)n2)c1,70*,-6,6,-4,2,x
CC1(C(=O)NS(=O)(=O)Cc2ccccc2)CCN1C(=O)Cc1ccccc1Cl (configuration not stated),2,x,-3,-5,x,x
O=[N+]([O-])c1cccc(C2=NC(c3ccccc3)CO2)c1 (configuration not stated),11,-2,9,-12,-4,-6
CC(C)n1cc2c(N)ncnc2n1,5,3,5,-2,-4,x
Cc1ccc2cc(CCNS(=O)(=O)c3ccc(Br)cc3)c(=O)[nH]c2c1C,4,55*,4,5,0,x
O=C(O)C1(O)C[C@@H](O)C(O)[C@H](O)C1 (some centres not stated),2,-6,4,-8,-9,x
CCOC(=O)c1nn(-c2ccccc2C)c(=O)c2c(N)scc12,-4,-2,-22,0,3,-9
COC(=O)C(Cc1ccccc1)NC(=O)C(CC(C)C)NC(=O)OC(C)(C)C (configuration not stated),1,2,4,0,-6,-7
CCCCN(C(=O)COC(=O)c1sccc1C)c1c(N)n(CCC)c(=O)[nH]c1=O,-2,x,-8,-9,-3,x
Oc1ccc(Cl)cc1C1=Nc2ccccc2N=C(c2ccco2)C1,8,-8,0,-2,-7,14
N#Cc1cc(Sc2ccccn2)c(Sc2ccccn2)cc1C#N,-2,58*,16,-2,-2,-5
Cc1cccc(N(C(=O)c2snc(C(N)=O)c2N)C(C(=O)NCC2CCCO2)c2ccc(N(C)C)cc2)c1 (configuration not stated),97*,-1,0,-10,1,x
Cc1cccc(NC(=S)Nc2cccc(C)n2)n1,73*,1,6,4,4,x
C[C@H](NC(=O)c1ccco1)C(=O)NNC(=O)c1ccc(F)cc1,-2,-7,-10,-11,-8,x
CC1(C(=O)NS(=O)(=O)C2CC2)CCCN(C(=O)c2cccc(OC(F)(F)F)c2)C1 (configuration not stated),6,x,0,-3,x,x
COc1ccc(C(=O)/C=C/c2cn(CC(O)CN3CCOCC3)c3ccccc23)cc1 (configuration not stated),-2,10,17,19,11,0
Cc1cc(F)ccc1C(O)c1ncc(-c2ccccc2F)[nH]1 (configuration not stated),0,x,-2,-8,x,x
Cn1nc([N+](=O)[O-])c(C(C#N)c2nc3ccccc3n2C)c(Cl)c1=O (configuration not stated),71*,1,9,10,-6,12
SMILES,Exocytosis inh,Beta2AR agonist,ABHD5 PLIN5 PPI,NOD2-RIPK2 inh,TLR9-MyD88 block,TLR4-MyD88 BLA
CNc1ncnc(Sc2nc(N)nc3nc[nH]c23)c1[N+](=O)[O-],-13,-1,12,2,2,x
CCOC(=O)c1cc2c(=O)n3cccc(C)c3nc2n(Cc2ccco2)c1=NC(=O)c1ccccc1,17,16,22*,-10,11,-2
CCCCc1ccc(NC(=O)CSC2=NN3CCCC(=O)N=C3S2)cc1,0,71*,-3,-4,-7,x
CC(=O)c1cccc(NC(=O)c2ccc(-n3cncn3)c3ccoc23)c1,-3,x,5,-10,x,x
CC1=C(C(=O)N2CCCCCC2)CC(CC(=O)NCC2CCCCC2)C(=O)N1Cc1ccc(F)cc1 (configuration not stated),-10,x,1,-5,x,x
C=CC[C@@H](CC(=O)N(CCO)Cc1ccccc1)C(=O)NC[C@H](OC(=O)[C@@H](CC=C)CC(=O)OC(C)(C)C)c1ccccc1,-2,-8,22*,3,3,x
COc1ccc(-c2nc3ccccc3n(CC(C)C)c2=O)cc1,-7,x,-8,-10,x,x
COc1ccc(/C=C/C(=O)c2ccccc2)cc1COc1ccc(F)cc1,-3,19,22*,-4,0,7
O=C(NCc1ccncc1)[C@@H]1CCCN1C(=O)[C@H]1CCCN1,1,x,5,4,x,x
CC(=O)Nc1cccc(-c2nc3ccccc3n2C(C(=O)NC(C)(C)C)C2CC2)c1 (configuration not stated),2,x,8,-14,x,x
CN1CCc2cccc3c2[C@@H]1Cc1ccc(O)c(O)c1-3,74*,-3,-6,8,-12,19
COc1cc(-c2nnc(COc3ccc(Cl)cc3C)o2)cc(OC)c1OC,-1,9,1,-5,3,0
C#CCOCCOCCOCCNc1nc(N2CCN(C(=O)CCCCCCCCCCNC(=O)Cn3cc(CCCCCN)nn3)CC2)nc(N2CCN(C(=O)CCCCCCCCCCNC(=O)[C@H]([C@@H](C)CC)n3cc(CCCCN=C(N)N)nn3)CC2)n1,-11,-500,58*,35*,40*,x
Nc1nc(SCc2ccccc2)cc(SCc2ccccc2)n1,-2,-6,3,-2,10,x
O=C(/C=C/c1ccccc1)NNC(=O)c1cccc(Cl)c1,0,-2,-1,-5,-1,2
COC(=O)c1cc(=O)n(Cc2cccs2)c(=Nc2ccccc2)s1,1,21,18,-3,11,x
Cc1ccc(CNC(=O)c2ccc(S(=O)(=O)N3CCCCCC3)cc2)cc1,-6,x,-1,3,-5,x
